# PubChem BioAssay AID1159580 (chemical genetic matrix, 2015)
# “And” between values parts separate entries of the source, which are not always exact repeats. Equal values may be shown once. The whole screen tested about 5,500 compounds, of which about 2,000 (36%) were called active. Roughly 18% stayed inconclusive and do not appear here. Some of the results follow. Values without a mark were called inactive. No stated cut-off is given here; in the data, active means normalized growth mostly below about 0.91 (no sharp cut-off); inconclusive means no clear call, values can overlap the other calls; inactive means mostly above about 0.92.
# Experiment: chemical genetic growth profiling, strain panel (AID 1159580);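 further: tested at 20 µM; growth read once vehicle control cultures reached saturation at 30 °C; 1 = growth at the plate median or of vehicle wells; lower values mean less growth of the strain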
# Details: S. cerevisiae deletion strains, growth OD
compound,measurement,setting,value
CC(=O)Oc1ccc2c(c1)CCC1C2CC[C@@]2(C)C1CC[C@@H]2OC(C)=O (some centres undefined),normalized growth,"locus YAL021C, strain ccr4, hits give low values",1.01
same,normalized growth,"locus YAL026C, strain drs2, hits give low values",0.984
same,normalized growth,"locus YAL030W, strain snc1, hits give low values",0.984
same,normalized growth,"locus YBL061C, strain skt5, hits give low values",0.977
same,normalized growth,"locus YBR009C, strain hhf1, hits give low values",0.969
same,normalized growth,"locus YBR021W, strain FUR4, hits give low values",0.955
same,normalized growth,"locus YBR023C, strain chs3, hits give low values",0.957
same,normalized growth,"locus YBR171W, strain sec66, hits give low values",0.921
same,normalized growth,"locus YBR229C, strain ROT2, hits give low values",0.94
same,normalized growth,"locus YBR231C, strain swc5, hits give low values",1.02
same,normalized growth,"locus YBR279W, strain paf1, hits give low values",1.02
same,normalized growth,"locus YCL011C, strain gbp2, hits give low values",0.991
same,normalized growth,"locus YCL016C, strain dcc1, hits give low values",0.991
same,normalized growth,"locus YCL029C, strain bik1, hits give low values",0.972
same,normalized growth,"locus YCL069W, strain vba3, hits give low values",0.989
same,normalized growth,"locus YCR088W, strain abp1, hits give low values",0.978
same,normalized growth,"locus YDL005C, strain med2, hits give low values",1
same,normalized growth,"locus YDL035C, strain GPR1, hits give low values",0.971
same,normalized growth,"locus YDL040C, strain nat1, hits give low values",0.994
same,normalized growth,"locus YDL074C, strain BRE1, hits give low values",0.872
same,normalized growth,"locus YDL101C, strain DUN1, hits give low values",0.969
same,normalized growth,"locus YDL134C, strain PPH21, hits give low values",0.985
same,normalized growth,"locus YDL185W, strain tfp1, hits give low values",0.983
same,normalized growth,"locus YDL192W, strain arf1, hits give low values",0.984
same,normalized growth,"locus YDR001C, strain nth1, hits give low values",0.983
same,normalized growth,"locus YDR069C, strain doa4, hits give low values",0.983
same,normalized growth,"locus YDR101C, strain arx1, hits give low values",0.967
same,normalized growth,"locus YDR137W, strain rgp1, hits give low values",0.841 (active)
same,normalized growth,"locus YDR159W, strain sac3, hits give low values",0.924
same,normalized growth,"locus YDR162C, strain NBP2, hits give low values",0.969
same,normalized growth,"locus YDR195W, strain ref2",1.08
same,normalized growth,"locus YDR297W, strain sur2, hits give low values",0.988
same,normalized growth,"locus YDR318W, strain mcm21, hits give low values",0.971
same,normalized growth,"locus YDR334W, strain swr1, hits give low values",0.994
same,normalized growth,"locus YDR335W, strain msn5, hits give low values",1.03
same,normalized growth,"locus YDR388W, hits give low values",0.979
same,normalized growth,"locus YDR392W, strain spt3, hits give low values",0.674 (active)
same,normalized growth,"locus YDR502C, strain sam2, hits give low values",0.969
same,normalized growth,"locus YEL003W, strain gim4, hits give low values",0.973
same,normalized growth,"locus YEL037C, strain rad23, hits give low values",0.992
same,normalized growth,"locus YEL061C, strain CIN8 (second series), hits give low values",0.992
same,normalized growth,"locus YEL061C, strain CIN8, hits give low values",0.964
same,normalized growth,"locus YER015W, strain faa2, hits give low values",1
same,normalized growth,"locus YER016W, strain bim1, hits give low values",1
same,normalized growth,"locus YER110C, hits give low values",0.984
same,normalized growth,"locus YER111C, strain swi4, hits give low values",0.986
same,normalized growth,"locus YER155C, strain BEM2 (second series), hits give low values",0.951
same,normalized growth,"locus YER155C, strain BEM2, hits give low values",0.973
same,normalized growth,"locus YER167W, strain BCK2, hits give low values",0.971
same,normalized growth,"locus YFR010W, strain ubp6, hits give low values",1
same,normalized growth,"locus YGL078C, strain dbp3, hits give low values",0.98
same,normalized growth,"locus YGL086W, strain mad1, hits give low values",0.958
same,normalized growth,"locus YGL167C, strain pmr1, hits give low values",0.973
same,normalized growth,"locus YGL173C, strain kem1, hits give low values",0.987
same,normalized growth,"locus YGL227W, strain vid30, hits give low values",0.989
same,normalized growth,"locus YGL240W, strain doc1, hits give low values",0.993
same,normalized growth,"locus YGL248W, strain PDE1, hits give low values",0.94
same,normalized growth,"locus YGL253W, strain hxk2, hits give low values",1.01
same,normalized growth,"locus YGR078C, strain PAC10, hits give low values",0.943
same,normalized growth,"locus YGR135W, strain pre9, hits give low values",0.986
same,normalized growth,"locus YGR229C, strain SMI1, hits give low values",0.954
same,normalized growth,"locus YGR252W, strain gcn5, hits give low values",0.947
same,normalized growth,"locus YHR013C, strain ard1, hits give low values",1.02
same,normalized growth,"locus YHR027C, strain rpn1, hits give low values",0.995
same,normalized growth,"locus YHR030C, strain SLT2, hits give low values",0.988 and 0.952
same,normalized growth,"locus YHR079C, strain IRE1 (second series), hits give low values",0.977
same,normalized growth,"locus YHR079C, strain IRE1, hits give low values",0.937
same,normalized growth,"locus YHR094C, strain hxt1, hits give low values",0.978
same,normalized growth,"locus YHR129C, strain ARP1, hits give low values",0.982
same,normalized growth,"locus YHR142W, strain chs7, hits give low values",0.953
same,normalized growth,"locus YHR200W, strain rpn10, hits give low values",0.963
same,normalized growth,"locus YIL066C, strain RNR3, hits give low values",0.948
same,normalized growth,"locus YIL073C, strain SPO22, hits give low values",0.97
same,normalized growth,"locus YIL125W, strain kgd1, hits give low values",0.966
same,normalized growth,"locus YIR030C, strain dcg1, hits give low values",0.981
same,normalized growth,"locus YJL092W, strain hpr5, hits give low values",0.975
same,normalized growth,"locus YJL095W, strain BCK1 (second series), hits give low values",0.973
same,normalized growth,"locus YJL095W, strain BCK1, hits give low values",0.926 and 0.951
same,normalized growth,"locus YJL115W, strain asf1, hits give low values",0.997
same,normalized growth,"locus YJL129C, strain trk1, hits give low values",0.886
same,normalized growth,"locus YJL134W, strain LCB3, hits give low values",0.978
same,normalized growth,"locus YJL154C, strain vps35, hits give low values",0.995
same,normalized growth,"locus YJL164C, strain tpk1, hits give low values",0.958
same,normalized growth,"locus YJL166W, strain qcr8, hits give low values",0.988
same,normalized growth,"locus YJL168C, strain set2, hits give low values",0.963
same,normalized growth,"locus YJL187C, strain SWE1 (second series), hits give low values",0.956
same,normalized growth,"locus YJL187C, strain SWE1, hits give low values",0.979
same,normalized growth,"locus YJR043C, strain POL32, hits give low values",0.976
same,normalized growth,"locus YJR066W, strain TOR1, hits give low values",0.956
